According to PubChem BioAssay (NCATS):
Records with an inconclusive call do not appear. A number with no mark means an inactive call. Activity calls are given as the source filed them. Calls come from the whole dose curve; as a rule, active = well fitted inhibition curve with a large enough effect; inconclusive = small, poorly fitted or top-dose-only effect; inactive = flat fitted curve, though single readings scatter.

Experiment: P-glycoprotein substrates identified in KB-8-5-11 adenocarcinoma cell line, qHTS therapeutic library screen (AID 1346987); note: nearly all actives have a fitted effect of over 65% in size
Conditions: KB-8-5-11 (P-gp overexpressing) viability, CellTiter-Glo, 72 h; series mostly up to 44.5 µM; activity change, negative = cytotoxicity: at the top concentration
Summary of the method: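 In this qHTS, P-gp-rich KB-8-5-11 cells received library compounds across a concentration range. Viability was quantified by luminescence after 72 h at 37 degree C.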
% is set by controls: 0 for no effect and ±100 for the full control effect; potency is the fitted concentration of half-maximal effect.

Row | SMILES | activity change, negative = cytotoxicity | Potency | outcome
1 | O=c1cc(NCCCN[C@@H]2CCOc3c(Br)cc(Br)cc32)[nH]c2ccsc12 | -12.4% | – | –
2 | CN(C)CCOC(C)(c1ccccc1)c1ccc(Cl)cc1 (centres undefined) | – | 16.4 µM (active) | –
3 | COc1ccc(Cl)c(Nc2ncnc3cc(OCC4CCN(C)CC4)c(OC)cc23)c1 | -4.33% | – | –
4 | COc1ccc(CCN(C)CCCOc2nsc(-c3ccccc3)n2)cc1OC | -12.1% | – | –
5 | Cc1cc2c(c(=O)o1)C=C1CC[C@H]([C@H](C)Cn3cnc(=N)c4[nH]cnc43)C[C@@H]1O2 | -16.4% | – | –
6 | C=C(C(=O)OC[C@H]1O[C@@H](OC(=O)/C=C/c2ccccc2)[C@H](O)[C@@H](O)[C@@H]1O)C(O)CO (some centres undefined) | -5.33% [at 17.3 µM] | – | –
7 | CCNC(=O)Nc1ccc(-c2nc3c(c(N4CCOCC4C)n2)CCN(C2COC2)C3)cc1 (centres undefined) | – | 1.84 µM (active) | –
8 | CC(=O)O[C@@H]1[C@H](O[C@@H]2O[C@@H](CO)[C@H](O)[C@H]2O)[C@@H](O[C@@H]2O[C@@H](C)[C@H](O[C@@H]3OC[C@@H](O)[C@H](O)[C@H]3O)[C@@H](O)[C@H]2O)[C@H](OC(=O)[C@]23CCC(C)(C)C[C@H]2C2=CCC4[C@@]5(C)CC[C@H](O[C@@H]6O[C@H](C(=O)O)[C@@H](O)[C@H](O)[C@H]6O[C@@H]6O[C@H](CO)[C@H](O)[C@H](O)[C@H]6O)[C@@](C)(C=O)C5CC[C@@]4(C)[C@]2(C)C[C@H]3O)O[C@@H]1C (some centres undefined) | – | – | inactive [at 9.29 µM]
9 | C=C[C@@]12COC(=O)C(=C)[C@@H]1[C@@H](O)[C@H](C(=C)C(=O)OC)[C@@H](O)C2 | 4.39% | – | –
10 | C=C1/C(=C/C=C2\CCC[C@]3(C)[C@@H]([C@@H](C)OCCC(O)(CC)CC)CC[C@@H]23)C[C@@H](O)C[C@@H]1O | -17.5% | – | –
11 | C[C@@H](NC(=O)c1ccc(C#Cc2cccc(F)c2)cn1)C(C)(C)O | -12.1% | – | –
12 | CCc1ccccc1OC[C@@H](O)CN[C@H]1CCCc2ccccc21 | – | 20.6 µM (active) | –
13 | COc1cccc(-c2cc(F)ccc2C2Cc3nc(N)nc(C)c3C(=O)N2)n1 (centres undefined) | – | 0.0259 µM (active) | –
14 | Fc1ccc(-c2cncc(CN3CCN(c4cccc5c4OCCO5)CC3)c2)cc1 | -26.7% | – | –
15 | CC(C)(C)c1ccc2c(c1)CC[C@H]2NC(=O)Nc1cccc2[nH]ncc12 | -9.11% | – | –
16 | O=C(NCCCNC(=O)c1ccc[nH]c1=O)c1cc(-c2ccccc2)on1 | -19.4% | – | –
17 | Cc1cc(C)nc(SCC(=O)Nc2ncc(Cc3cccc4ccccc34)s2)n1 | -17.4% | – | –
18 | Cn1ccc(NC(=O)c2cc(Oc3ccc(C(=O)N4CCC4)c(F)c3)c3c(c2)OC(C)(C)C3)n1 | -14.5% | – | –
19 | C=C1CC2OC(=O)C(=C)C2C(O)/C=C(\C)CCC1O (centres undefined) | -2.54% | – | –
20 | OC1C=C2C3CN(Cc4cc5c(cc43)OCO5)C2CC1O (centres undefined) | – | 13 µM (active) | –

Row | SMILES | activity change, negative = cytotoxicity | Potency | outcome
21 | O=c1[nH]cnc2c([C@@H]3N[C@H](CO)[C@@H](O)[C@H]3O)c[nH]c12 | – | – | inactive
22 | N#Cc1cc(CN2CCC(Nc3ncnc4sc(Cl)cc34)CC2)ccc1F | – | 9.2 µM (active) | –
23 | CC(C)(C)c1ccc(-c2nc3c(N4CCN(Cc5ccc6nccnc6c5)CC4)cccc3[nH]2)cc1 | – | 13 µM (active) | –
24 | COc1ccc([C@H]2Cc3cccc(O)c3C(=O)O2)cc1OC | -10.2% | – | –
25 | CCN(CC)C(=O)c1ccc(Nc2nc(OCC3CCCCC3)c3[nH]cnc3n2)cc1 | – | 18.4 µM (active) | –
26 | Nc1nc(O)c(C2=C3C(=Nc4ccccc43)C(=O)NCC2)[nH]1 | – | – | inactive
27 | COc1cc(-c2cn(C3CCc4c(F)cccc4N(CC(F)(F)F)C3=O)nn2)ccc1-n1cnc(C)c1 (centres undefined) | -14% | – | –
28 | COC(=O)C(Cc1ccc(OCCn2c(=O)sc3cc(C(=O)c4ccccc4)ccc32)cc1)C(=O)OC | – | – | inactive
29 | CC(C)c1ccc(NC(=O)Cn2cnc3c2c(=O)n(C)c(=O)n3C)cc1 | -8.73% | – | –
30 | Nc1nc(NC2CC2)cc(-c2cccc(Cl)c2Cl)n1 | – | 6.51 µM (active) | –
31 | O=C(Nc1ccc(C(O)(C(F)(F)F)C(F)(F)F)cc1)c1ccc(C(F)(F)F)cc1 | – | 18.4 µM (active) | –
32 | CC1OC(OC2C(O)COC(O[C@@H]3[C@@H](O)[C@@H](O)[C@H](OC4C(OC(=O)[C@]56CCC(C)(C)CC5C5=CCC7[C@@]8(C)C[C@H](O)[C@H](OC9OC(CO)C(O)C(O)C9O)[C@@](C)(CO)C8[C@H](O)C[C@@]7(C)[C@]5(C)CC6)OCC(O)C4O)O[C@H]3C)C2O)C(O)C(O)C1O (some centres undefined) | -5.97% [at 9.29 µM] | – | –
33 | COc1ccc2nc3n[nH]c(C)c3c(NCCOCCO)c2c1 | 2.13% | – | –
34 | COc1ccc(C2Oc3c(OC)cc(CCCO)cc3C2COC2OC(CO)C(O)C(O)C2O)cc1OC (centres undefined) | – | – | inactive [at 17.3 µM]
35 | O=C(CCl)Nc1cccc(NC2=NS(=O)(=O)c3ccccc32)c1 | – | 18.4 µM (active) | –
36 | CC1=C(C(=O)OC2CCCCC2)C(c2ccc([N+](=O)[O-])cc2)C2=C(CC(C)(C)CC2=O)N1 (centres undefined) | – | – | inactive
37 | CCCc1cc(C)n(C)c(=O)c1CN(C)C(=O)c1cc(-c2ccc(N3CCN(C(C)C)CC3)nc2)cc2c1cnn2C(C)C | -5.87% | – | –
38 | CC(C)NC(=O)N1CC[C@H](N=C2Nc3cc(F)ccc3N(CC(F)F)c3ccc(Cl)cc32)C1 | -19.3% [at 9.29 µM] | – | –
39 | COc1cc(NC(=O)c2cccc(-n3cc(NC(=O)Nc4cccc(C)c4)cn3)c2)cc(OC)c1OC | 4.53% | – | –
